Compound activity: PubChem, several laboratories
AI-2 QS mod: modulates the Vibrio harveyi AI-2 quorum sensing system | AID 2094 | activity change, % at 7.5 µM | 0.4% of 300,000 active | Vibrio harveyi JMH597 AI-2 luminescence/OD600 ratio, 9 h; stronger effect = lower value; strain lacks LuxN and CqsS sensors; 0 = neutral-control median; in the data active = activity change below about -75%, passing the limit was not always enough;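 note: luminescence divided by OD600 gain over 9 h not by final OD600 alone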
ALR H2O2 inh: human ALR oxidase inhibition via reduced H2O2. purified ALR, DTT oxidation, H2O2 HRP-luminol luminescence. 3.8% of 290,000 active. inhibition, % (no concentration beside the values). P55789;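 active = mean replicate inhibition above about 79%, with every replicate also reaching it, limit read from the data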
CHT block: inhibitors of human choline transporter CHT; 0.86% of 310,000 active; AID 488975; B-score at 10 µM; CHT-expressing cells, membrane potential dye, choline response; stronger effect = lower value;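 active = B-score over 3 SD under the library average, and starting fluorescence ratio not unusually high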;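 note: choline stimulus applied at its EC90 after an EC20 pre-addition; B-score computed on integrated fluorescence ratio after choline addition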
Target sequence (Q9GZV3 whole entry, looked up): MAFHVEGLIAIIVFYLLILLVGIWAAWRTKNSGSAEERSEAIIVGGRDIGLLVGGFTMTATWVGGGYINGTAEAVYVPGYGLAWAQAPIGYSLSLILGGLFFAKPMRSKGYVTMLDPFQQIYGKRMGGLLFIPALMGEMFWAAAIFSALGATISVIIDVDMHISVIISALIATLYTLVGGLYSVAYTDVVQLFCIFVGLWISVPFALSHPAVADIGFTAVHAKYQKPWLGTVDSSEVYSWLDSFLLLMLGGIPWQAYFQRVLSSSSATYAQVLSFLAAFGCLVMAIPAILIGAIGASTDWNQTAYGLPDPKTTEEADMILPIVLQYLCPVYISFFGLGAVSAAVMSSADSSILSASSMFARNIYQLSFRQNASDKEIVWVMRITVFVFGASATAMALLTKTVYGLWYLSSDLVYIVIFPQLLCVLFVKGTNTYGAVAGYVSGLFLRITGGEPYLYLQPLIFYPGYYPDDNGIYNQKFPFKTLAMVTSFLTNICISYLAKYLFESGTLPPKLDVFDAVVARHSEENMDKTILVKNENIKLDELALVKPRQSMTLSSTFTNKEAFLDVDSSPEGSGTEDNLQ
CHT allo act: allosteric activators of human choline transporter CHT | 0.49% of 310,000 active | B-score at 10 µM | CHT-expressing cells, membrane potential dye, choline EC20; stronger effect = higher value; LV-AA mutant CHT in HEK293 cells | Q9GZV3 | AID 488977;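 active = initial fluorescence not abnormally high and integrated response B-score, plate-corrected, over 3 SD above library mean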
PREPL inhibitor: inhibits the human prolyl oligopeptidase-like enzyme; Q4J6C6; recombinant PREPL, fluorescence polarization activity-based probe; inhibition, % at 5.96 µM; 0.68% of 320,000 active; in the data active = inhibition above about 43%;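 note: 0% = enzyme with DMSO and 100% = wells lacking enzyme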
CHT inh conf: confirmation of human choline transporter CHT inhibitors; shares compounds with CHT block; CHT-expressing cells, choline membrane potential dye; LV-to-AA substituted CHT, HEK293 cells; CHT activity remaining % of control (stronger effect = lower value), % at 10 µM; 70% of 2,400 active; AID 493221;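 active = choline transporter activity left, mean of duplicates at 10 µM, below buffer-only control mean minus 3 SD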;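 note: depolarization triggered by choline at its EC90 following an EC20 pre-addition; 0% = hemicholinium-3 full block and 100% = buffer-only control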
HEK293 MPD ctr: CHT inhibitor counter-screen hit in parental HEK293 cells. 4% of 2,400 active. membrane potential ratio readout (active if shifted either direction beyond buffer ±3SD; no single direction) at 10 µM. shares compounds with CHT block. membrane potential dye, choline response; active = decrease or increase beyond buffer ±3SD;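 note: parental cells lack the transporter so any hit is non-specific; ratio is peak minus trough fluorescence over baseline after EC90 choline challenge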
Numbers without * were called inactive. This is a sample that favours compounds with a hit; in the whole collection about 5% have one here.

Screening CCN(CC)CCNC(=O)c1ccc(N2CCCCC2)c(NS(=O)(=O)c2ccc(C)cc2)c1 returned AI-2 QS mod 20.8, ALR H2O2 inh 26.1, CHT block -5.59*, CHT allo act inactive, PREPL inhibitor 15.9, CHT inh conf 48.6%* and HEK293 MPD ctr 4.03*.
For C/C(=N\NC1=NCCN1)c1ccccc1 the results were AI-2 QS mod 12.1, ALR H2O2 inh 8.9, CHT block -6.45*, CHT allo act inactive, PREPL inhibitor -7.3, CHT inh conf 32.0%* and HEK293 MPD ctr inactive.
Screening COC(=O)CCC(=O)Nc1cc(OC)c(OC)cc1Cc1nccc2cc(OC)c(OC)cc12 returned AI-2 QS mod 10.2, ALR H2O2 inh -2.3, CHT block inactive, CHT allo act inactive and PREPL inhibitor 2.4.
For Cc1cc(NS(=O)(=O)c2ccc(NC(=O)c3ccc(Cl)cc3Cl)cc2)no1 the results were AI-2 QS mod 21.5, ALR H2O2 inh 15.0, CHT block -9.38*, CHT allo act inactive, PREPL inhibitor 11.4, CHT inh conf 12.5%* and HEK293 MPD ctr inactive.
Screening COCc1[nH]nc2c1C(c1ccc(OC)cc1)C(C#N)=C(N)O2 (stereo unspecified) returned AI-2 QS mod 16.9, ALR H2O2 inh 8.4, CHT block inactive, CHT allo act inactive and PREPL inhibitor 17.6.
For Nc1nc(COc2ccccc2C=O)nc(Nc2ccccc2)n1 the results were AI-2 QS mod 18.0, CHT block inactive, CHT allo act inactive and PREPL inhibitor -3.3.
`Cc1ccc(NC(=O)N2CCCc3ccccc32)cc1` gave AI-2 QS mod 6.0, ALR H2O2 inh 34.5, CHT block inactive, CHT allo act inactive and PREPL inhibitor -8.7.
O=C(CCN1CCN(C(c2ccccc2)c2ccccc2)CC1)N/N=C/c1ccc(O)cc1O was read as AI-2 QS mod 33.1, ALR H2O2 inh 28.6, CHT block inactive, CHT allo act inactive and PREPL inhibitor 16.2.
COc1ccc(N2C(=O)CC(SCCc3nc4ccccc4[nH]3)C2=O)cc1 (stereo unspecified) was read as AI-2 QS mod 11.2, ALR H2O2 inh -7.8, CHT block inactive, CHT allo act inactive and PREPL inhibitor 1.6.
CC(OC(=O)c1cc2sccc2n1C)C(=O)NC(C)(C)C (stereo unspecified) was read as AI-2 QS mod 0.6, ALR H2O2 inh -4.7, CHT block -9.15*, CHT allo act inactive, PREPL inhibitor 3.8, CHT inh conf 58.8%* and HEK293 MPD ctr inactive.
COC(=O)c1ccc(N(CC(=O)NC2CCCC2)C(=O)c2ccc(C)s2)cc1 was read as AI-2 QS mod -5.2, ALR H2O2 inh 2.0, CHT block inactive, CHT allo act inactive and PREPL inhibitor 2.7.
Screening CCOCCCN(C)C1CCN(C(=O)c2oc3ccccc3c2NC(=O)c2ccc(F)cc2)CC1 returned AI-2 QS mod 14.7, ALR H2O2 inh -9.9, CHT block -9.02*, CHT allo act inactive, PREPL inhibitor -4.4, CHT inh conf 20.6%* and HEK293 MPD ctr inactive.
Screening Cc1cc(NC(=O)CCN2CCN(C)CC2)ccc1Br returned AI-2 QS mod -5.5, ALR H2O2 inh -5.1, CHT block inactive, CHT allo act inactive and PREPL inhibitor 10.1.
Screening O=C(NNc1cc(Cl)cc(Cl)c1)c1cccs1 returned AI-2 QS mod -9.9, ALR H2O2 inh 2.5, CHT block -6.13*, CHT allo act inactive, PREPL inhibitor 3.5, CHT inh conf 42.9%* and HEK293 MPD ctr inactive.
For C/C(=N\NC1=NCCN1)c1ccc(Cl)cc1 the results were AI-2 QS mod 17.3, ALR H2O2 inh 3.2, CHT block -6.67*, CHT allo act inactive, PREPL inhibitor 2.7, CHT inh conf 52.5%* and HEK293 MPD ctr inactive.
CC/C(=C(/CC)c1ccc(O)cc1)c1ccc(O)cc1 was read as AI-2 QS mod -13.9, ALR H2O2 inh 99.0*, CHT block -7.43*, CHT allo act inactive, PREPL inhibitor 7.3, CHT inh conf 55.2%* and HEK293 MPD ctr inactive.
O=C(NCCc1ccccc1)c1cc(-c2ccccc2)c(N2CCOCC2)s1 was read as AI-2 QS mod 18.2, ALR H2O2 inh 5.0, CHT block inactive, CHT allo act inactive and PREPL inhibitor 7.8.
COc1ccc(-n2cnc3cc(C(=O)NCC4CCCO4)ccc32)cc1 (stereo unspecified) was read as AI-2 QS mod 12.0, ALR H2O2 inh -10.2, CHT block inactive, CHT allo act inactive and PREPL inhibitor 0.9.
For O=C(NNC(=S)NC(=O)c1sc2ccccc2c1Cl)c1ccc(Cl)cc1 the results were AI-2 QS mod 54.8, ALR H2O2 inh 98.4*, CHT block -7.33*, CHT allo act inactive, PREPL inhibitor 1.7, CHT inh conf 32.5%* and HEK293 MPD ctr inactive.
`COc1ccc(S(=O)(=O)c2nnn(-c3ccccc3Cl)c2N)cc1` gave AI-2 QS mod 1.6, ALR H2O2 inh -21.1, CHT block inactive, CHT allo act inactive and PREPL inhibitor -3.1.
Screening CCC(C)Nc1nc2c(c(=O)n(C)c(=O)n2C)n1Cc1ccc(Cl)cc1 (stereo unspecified) returned AI-2 QS mod 0.7, ALR H2O2 inh 8.8, CHT block inactive, CHT allo act inactive and PREPL inhibitor 30.1.
For CCCCOc1ccc(CSc2nnc(C)n2N)cc1[N+](=O)[O-] the results were AI-2 QS mod 20.3, ALR H2O2 inh 59.6, CHT block inactive, CHT allo act inactive and PREPL inhibitor 3.9.
Screening Cc1cc(Cl)ccc1OCCCC(=O)N1CCN(C(=O)c2ccco2)CC1 returned AI-2 QS mod -4.8, ALR H2O2 inh -1.2, CHT block -5.3*, CHT allo act inactive, PREPL inhibitor 16.6, CHT inh conf 68.1%* and HEK293 MPD ctr inactive.
For CCCCc1cc(O)c(CCCC)c(O)c1 the results were AI-2 QS mod 21.2, ALR H2O2 inh 44.3, CHT block -5.21*, CHT allo act inactive, PREPL inhibitor 17.9, CHT inh conf 67.5%* and HEK293 MPD ctr inactive.
For COC(=O)C(C)Sc1nc2c(c(=O)[nH]c(=O)n2C)n1CCCc1ccccc1 (stereo unspecified) the results were AI-2 QS mod 29.0, ALR H2O2 inh -2.9, CHT block -9.31*, CHT allo act inactive, PREPL inhibitor 6.1, CHT inh conf 21.1%* and HEK293 MPD ctr inactive.
Screening CCC(C)[C@H](NC(=O)C1CC(=O)N(c2ccc(OC)cc2)C1)C(=O)N1CCCCC1 (stereo partly specified) returned AI-2 QS mod 10.3, ALR H2O2 inh -0.6, CHT block inactive, CHT allo act inactive and PREPL inhibitor -3.1.
Screening CC(NCc1ccc(F)cc1)C(=O)Nc1cc(S(=O)(=O)N2CCCCC2)ccc1Cl (stereo unspecified) returned AI-2 QS mod 8.1, ALR H2O2 inh -6.5, CHT block -5.77*, CHT allo act inactive, PREPL inhibitor 7.7, CHT inh conf 50.3%* and HEK293 MPD ctr inactive.
